Reference: PubChem BioAssay (EPA / NIEHS)
Active and inactive are the calls of the source. The calls were made as follows: active = hit-call score of the fitted dose curve at least 0.9, where 1 is the maximum; inactive = score below 0.9.

Read-out: Vascular endothelial growth factor receptor 2 (Homo sapiens) (UniProt P35968)
Test: BSK_4H_VEGFRII: BioMAP Diversity Plus: 4H Assay for Vascular endothelial growth factor receptor 2 (VEGFR2) Biomarker Activity (AID 2283031)
Conditions: primary human endothelial cells (HUVEC); actives raise or lower the signal
Procedure: BSK_4H is a cell-based, multiplexed-readout assay that uses umbilical vein endothelium, a human vascular primary cell, with measurements taken at 24 hours after chemical dosing in a 96-well plate.BSK_4H_VEGFRII is an assay component measured in the BSK_4H assay. It measures VEGFRII antibody related to regulation of gene expression using ELISA technology.Data from the assay component BSK_4H_VEGFRII was analyzed into 1 assay endpoint. This assay endpoint, BSK_4H_VEGFRII, was analyzed with bidirectional fitting relative to DMSO as the negative control and baseline of activity. Using a type of binding reporter, gain or loss-of-signal activity can be used to understand changes in the signaling as they relate to the gene KDR. Furthermore, this assay endpoint can be referred to as a primary readout, because this assay has produced multiple assay endpoints where this one serves a signaling function. To generalize the intended target to other relatable targets, this assay endpoint is annotated to the kinase intended target family, where the subfamily is receptor tyrosine kinase.
The levels of cell surface (or secreted, indicated by the prefix "s") biomarker endpoints were measured by ELISA. Overt cytotoxicity to cells in confluent adherent cultures (all systems other than the BT system) was assessed by measuring total protein levels using sulforhodamine B (SRB) staining in parallel cultures at the time of biomarker measurements, indicated as SRB endpoints. For proliferation assays for adherent cell types, individual cell types are cultured at sub-confluence and relative cell numbers quantified by SRB staining at time points optimized for each system (48 h: 3C and CASM3C systems; 72 h: BT and HDF3CGF systems; 96 h: SAg system). SRB was performed by staining cells with 0.1% SRB after fixation with 10% TCA and reading wells at 560 nm.Viability and proliferation of PBMC (T cells) was quantified by Alamar Blue reduction for the SAg and BT systems. For PBMC viability (referred to as PBMC Cytotoxicity within the assay endpoint names), cells were plated (75,000/well in a 96-well plate) and then chemical samples added for 1 h before addition of activators, SEB and TSST-1 (20 ng/mL final concentration each). Cells were incubated for 90 h. Then, Alamar Blue (20 uL/well) (Invitrogen, Cat DAL1100) was added for 6 h, and the plates were read with a fluorescence microplate reader at 546/580 nm (excitation/emission). For PBMC proliferation, cells were plated and activated as above but incubated for only 16 h prior to addition of Alamar Blue. Plates were read after 6 h.

| Compound | outcome | AC50 |
| --- | --- | --- |
| C=CCOC(=O)C(C)(C)OC(=O)c1cc(-n2c(=O)cc(C(F)(F)F)n(C)c2=O)ccc1Cl | inactive | – |
| COP(=O)(OC)O/C(C)=C/C(=O)N(C)C | inactive | – |
| COc1cc(Cl)c(OC)cc1Cl | inactive | – |
| Cn1c(-c2ccccc2)cc(-c2ccccc2)[n+]1C | inactive | – |
| CC1(C)CCC(=Cc2ccc(Cl)cc2)C1(O)Cn1cncn1 (stereo not given) | inactive | – |
| CCOc1cc(C(C)(C)C)ccc1C1COC(c2c(F)cccc2F)=N1 (stereo not given) | – | 22.8 µM (active) |
| COC(=O)NS(=O)(=O)c1ccc(N)cc1 | inactive | – |
| N#Cc1c(Cl)cccc1Cl | inactive | – |
| CS(=O)(=O)c1cc(C(F)(F)F)ccc1C(=O)c1cnoc1C1CC1 | inactive | – |
| CCCCOCN(C(=O)CCl)c1c(CC)cccc1CC | – | 31.1 µM (active) |
| Cc1c(COC(=O)[C@@H]2[C@H](/C=C(\Cl)C(F)(F)F)C2(C)C)cccc1-c1ccccc1 | inactive | – |
| CNC(=O)Oc1cccc2ccccc12 | inactive | – |
| COC(=O)N(C(=O)N1CO[C@@]2(C(=O)OC)Cc3cc(Cl)ccc3C2=N1)c1ccc(OC(F)(F)F)cc1 | inactive | – |
| CO/N=C(/C1=NOCCO1)c1ccccc1Oc1ncnc(Oc2ccccc2Cl)c1F | inactive | – |
| CCCN(CC)CC1COC2(CCC(C(C)(C)C)CC2)O1 (stereo not given) | inactive | – |
| OC(c1ccc(Cl)cc1)(c1ccc(Cl)cc1)C(Cl)(Cl)Cl | – | 20 µM (active) |
| N#CN=C1SCCN1Cc1ccc(Cl)nc1 | inactive | – |
| Nc1cnn(-c2ccccc2)c(=O)c1Cl | inactive | – |
| O=C(O)c1c(Cl)ccc2cc(Cl)cnc12 | inactive | – |
| CCN(CC)C(=O)C(C)Oc1cccc2ccccc12 (stereo not given) | inactive | – |

| Compound | outcome | AC50 |
| --- | --- | --- |
| Clc1nc(Cl)nc(Nc2ccccc2Cl)n1 | inactive | – |
| COP(=S)(OC)SCn1nnc2ccccc2c1=O | inactive | – |
| COC(=O)NC(=S)Nc1ccccc1NC(=S)NC(=O)OC | inactive | – |
| CSC(=O)c1c(C(F)F)nc(C(F)(F)F)c(C(=O)SC)c1CC(C)C | inactive | – |
| N#Cc1c[nH]cc1-c1cccc2c1OC(F)(F)O2 | inactive | – |
| CCOc1nc(F)cc2nc(S(=O)(=O)Nc3c(Cl)cccc3Cl)nn12 | inactive | – |
| CC(C)N1C(=O)c2ccccc2NS1(=O)=O | inactive | – |
| CCNP(=S)(OC)O/C(C)=C/C(=O)OC(C)C (stereo not given) | inactive | – |
| CN/C(=N\[N+](=O)[O-])NCc1cnc(Cl)s1 | inactive | – |
| CCOP(=O)(OCC)Oc1nc(Cl)c(Cl)cc1Cl | inactive | – |
| Cc1cc(C)nc(Nc2ccccc2)n1 | inactive | – |
| COCc1cnc(C2=NC(C)(C(C)C)C(=O)N2)c(C(=O)O)c1 (stereo not given) | inactive | – |
| CCCC(=NOCC)C1=C(O)CC(CC(C)SCC)CC1=O (stereo not given) | inactive | – |
| CC(C)Nc1nc(Cl)nc(NC(C)C)n1 | inactive | – |
| COP(=S)(OC)Oc1ccc([N+](=O)[O-])c(C)c1 | inactive | – |
| COC(=O)c1c(C(F)F)nc(C(F)(F)F)c(C2=NCCS2)c1CC(C)C | inactive | – |
| O=P(O)(O)CCCl | inactive | – |
| CC(C)Oc1cccc(NC(=O)c2ccccc2C(F)(F)F)c1 | inactive | – |
| CS(=O)(=O)c1ccc(C(=O)C2C(=O)CCCC2=O)c([N+](=O)[O-])c1 | inactive | – |
| Cc1cnc(C2=NC(C)(C(C)C)C(=O)N2)c(C(=O)O)c1 (stereo not given) | inactive | – |
